Details in all cases: mRNA level, 48 h; actives raise or lower the signal
Read-out in test [1]: Interleukin 6 Receptor (IL6R), IL6R (gene 3570)
As to the kind of experiment: LTEA_HepaRG_IL6R: Life Technologies and Expression Analysis (LTEA) Assay for Interleukin 6 Receptor (IL6R) using HepaRG (AID 2283510). The procedure, abridged:
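Concentration-response in human liver HepaRG cells: eight concentrations from 100 uM downward by half-logs, 48 h exposure, 0.5% DMSO vehicle. IL6R mRNA change measured by qRT-PCR and fitted in both directions relative to vehicle.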

Read-out in test [2]: Potassium channel subfamily K member 1 (KCNK1), KCNK1 (gene 3775)
As to the kind of experiment: LTEA_HepaRG_KCNK1: Life Technologies and Expression Analysis (LTEA) Assay for Potassium channel subfamily K member 1 (KCNK1) using HepaRG (AID 2283511). The gist of the method:
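Differentiated human HepaRG cells in serum-free induction medium were exposed in duplicate for 48 h to 8 half-log concentrations up to 100 uM in 0.5% DMSO. KCNK1 mRNA was measured by TaqMan qRT-PCR, normalized to ACTB, GAPDH and POLR2A, and fitted bidirectionally versus DMSO.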

Read-out in test [3]: Keratin 19 (KRT19), KRT19 (gene 3880)
Description: LTEA_HepaRG_KRT19: Life Technologies and Expression Analysis (LTEA) Assay for Keratin 19 (KRT19) using HepaRG (AID 2283512). The gist of the method:
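Differentiated HepaRG cells in serum-free induction medium, exposed 48 h in duplicate to 8 half-log concentrations up to 100 uM in 0.5% DMSO. KRT19 mRNA by qRT-PCR, normalized to ACTB, GAPDH, POLR2A; bidirectional fit vs DMSO.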

Read-out in test [4]: JUN Transcription Factor, JUN (gene 3725)
Description: LTEA_HepaRG_JUN: Life Technologies and Expression Analysis (LTEA) Assay for JUN Transcription Factor using HepaRG (AID 2283513). The gist of the method:
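Human HepaRG liver cells receive test chemicals in 0.5% DMSO for 48 h across an eight-point range topping at 100 uM. Expression changes in JUN are scored in both directions against the DMSO vehicle.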

Read-out in test [5]: Lipase C (LIPC), LIPC (gene 3990)
As to the kind of experiment: LTEA_HepaRG_LIPC: Life Technologies and Expression Analysis (LTEA) Assay for Lipase C (LIPC) using HepaRG (AID 2283514). The procedure, abridged: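 Differentiated human HepaRG cells in serum-free induction medium were exposed in duplicate for 48 h to eight concentrations (top 100 uM, half-log steps, 0.5% DMSO). LIPC mRNA was quantified by TaqMan qRT-PCR, normalized to ACTB, GAPDH and POLR2A, with bidirectional fitting versus DMSO.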

Read-out in test [6]: Lipoprotein lipase (LPL), LPL (gene 4023)
As to the kind of experiment: LTEA_HepaRG_LPL: Life Technologies and Expression Analysis (LTEA) Assay for Lipoprotein lipase (LPL) using HepaRG (AID 2283515). The gist of the method:
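Differentiated human HepaRG cells in serum-free induction medium were exposed in duplicate for 48 h to eight half-log concentrations (top 100 uM) in 0.5% DMSO. LPL mRNA was quantified by TaqMan qRT-PCR, normalized to ACTB, GAPDH and POLR2A.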

Read-out in test [7]: MicroRNA 122 (MIR122), gene 406906
Description: LTEA_HepaRG_MIR122: Life Technologies and Expression Analysis (LTEA) Assay for MicroRNA 122 (MIR122) using HepaRG (AID 2283516). Further: the transcript read is the microRNA miR-122. The gist of the method: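 HepaRG, 48 h exposure, 8-pt half-log from 100 uM, 0.5% DMSO; TaqMan qRT-PCR; bidirectional fit vs DMSO.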

Read-out in test [8]: matrix metalloproteinase-10 (MMP10), MMP10 (gene 4319)
Description: LTEA_HepaRG_MMP10: Life Technologies and Expression Analysis (LTEA) Assay for matrix metalloproteinase-10 (MMP10) using HepaRG (AID 2283517). The gist of the method:
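HepaRG, collagen I, ~100,000 cells/well; serum-free induction medium; 48 h exposure, duplicate, 8-pt half-log to 100 uM, 0.5% DMSO. Readout: TaqMan qRT-PCR, normalized to ACTB/GAPDH/POLR2A; bidirectional fit vs DMSO.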

Read-out in test [9]: MYC, MYC (gene 4609)
As to the kind of experiment: LTEA_HepaRG_MYC: Life Technologies and Expression Analysis (LTEA) Assay for MYC using HepaRG (AID 2283518). The procedure, abridged:
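Differentiated HepaRG cells exposed 48 h in serum-free induction medium to 8 concentrations (top 100 uM, half-log steps; 0.5% DMSO), duplicate. MYC mRNA measured by Fluidigm qRT-PCR, normalized to ACTB, GAPDH, POLR2A; bidirectional fit versus DMSO.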

Read-out in test [10]: matrix metalloproteinase-3 (MMP3), MMP3 (gene 4314)
Description: LTEA_HepaRG_MMP3: Life Technologies and Expression Analysis (LTEA) Assay for matrix metalloproteinase-3 (MMP3) using HepaRG (AID 2283519). The procedure, abridged:
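Differentiated human HepaRG cells, plated 48 h on collagen I, were exposed in duplicate for 48 h in serum-free induction medium to eight half-log concentrations up to 100 uM in 0.5% DMSO. MMP3 mRNA was quantified by TaqMan qRT-PCR, normalised to ACTB, GAPDH and POLR2A.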

Read-out in test [11]: Paternally Expressed 10 (PEG10), PEG10 (gene 23089)
Description: LTEA_HepaRG_PEG10: Life Technologies and Expression Analysis (LTEA) Assay for Paternally Expressed 10 (PEG10) using HepaRG (AID 2283520).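 On AC50: PEG10 transcript by qRT-PCR normalised to ACTB GAPDH and POLR2A.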 The procedure, abridged: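 Chemicals tested on HepaRG cells for 48 h, highest concentration 100 uM. PEG10 expression assessed by qRT-PCR relative to DMSO control.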

Read-out in test [12]: Protein phosphatase 2A (PPP2R4), PTPA (gene 5524)
As to the kind of experiment: LTEA_HepaRG_PPP2R4: Life Technologies and Expression Analysis (LTEA) Assay for Protein phosphatase 2A (PPP2R4) using HepaRG (AID 2283522). The procedure, abridged: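 Gene-expression endpoint in HepaRG hepatic cells: 48 h treatment across eight half-log concentrations up to 100 uM in 0.5% DMSO. PPP2R4 mRNA by qRT-PCR, normalized to three endogenous control genes.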

Read-out in test [13]: Phosphatase and tensin (PTEN), PTEN (gene 5728)
As to the kind of experiment: LTEA_HepaRG_PTEN: Life Technologies and Expression Analysis (LTEA) Assay for Phosphatase and tensin (PTEN) using HepaRG (AID 2283523). The procedure, abridged: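 Differentiated human HepaRG cells, plated 48 h then switched to serum-free induction medium, were exposed in duplicate for 48 h to eight half-log concentrations up to 100 uM in 0.5% DMSO. PTEN mRNA measured by TaqMan qRT-PCR, normalized to ACTB/GAPDH/POLR2A, bidirectional fit versus DMSO.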

Read-out in test [14]: solute carrier (SLC22A1), SLC22A1 (gene 6580)
As to the kind of experiment: LTEA_HepaRG_SLC22A1: Life Technologies and Expression Analysis (LTEA) Assay for solute carrier (SLC22A1) using HepaRG (AID 2283524). The procedure, abridged: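 Human HepaRG cells were plated 48 h, switched to serum-free induction medium, then exposed in duplicate for 48 h to 8-point half-log series from 100 uM in 0.5% DMSO. SLC22A1 mRNA measured by qRT-PCR, normalized to ACTB/GAPDH/POLR2A, fitted bidirectionally versus DMSO.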

Read-out in test [15]: Pyruvate Dehydrogenase Kinase 4 (PDK4), PDK4 (gene 5166)
Description: LTEA_HepaRG_PDK4: Life Technologies and Expression Analysis (LTEA) Assay for Pyruvate Dehydrogenase Kinase 4 (PDK4) using HepaRG (AID 2283525). The procedure, abridged: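 Differentiated human HepaRG cells, pre-cultured 48 h, were exposed in duplicate for 48 h in serum-free induction medium to eight half-log concentrations up to 100 uM in 0.5% DMSO. PDK4 mRNA was quantified by qRT-PCR, normalized to ACTB, GAPDH and POLR2A, bidirectional fitting versus DMSO.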

Read-out in test [16]: NAD(P)H dehydrogenase [quinone] 1 (NQO1), NQO1 (gene 1728)
Description: LTEA_HepaRG_NQO1: Life Technologies and Expression Analysis (LTEA) Assay for NAD(P)H dehydrogenase [quinone] 1 (NQO1) using HepaRG (AID 2283526). The gist of the method: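 Human HepaRG hepatic cells received chemicals for 48 h in serum-free induction medium with 0.5% DMSO, up to 100 uM. Expression was assessed by TaqMan qRT-PCR against housekeeping controls and fitted bidirectionally against DMSO.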

Read-out in test [17]: Nuclear factor erythroid 2-related factor 2 (Homo sapiens) (UniProt Q16236)
As to the kind of experiment: LTEA_HepaRG_NFE2L2: Life Technologies and Expression Analysis (LTEA) Assay for Nuclear factor erythroid 2-related factor 2 (NFE2L2) Transcription Factor using HepaRG (AID 2283527).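 Further: TaqMan qRT-PCR transcript level normalised to ACTB GAPDH and POLR2A housekeeping genes.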 The gist of the method:
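Differentiated human HepaRG cells in serum-free induction medium were exposed for 48 h to eight concentrations (top 100 uM, half-log dilutions, 0.5% DMSO), in duplicate. NFE2L2 mRNA was quantified by TaqMan qRT-PCR, normalized to ACTB, GAPDH and POLR2A, with bidirectional fitting versus DMSO.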

Read-out in test [18]: succinate dehydrogenase complex iron sulfur subunit B (SDHB), SDHB (gene 6390)
Description: LTEA_HepaRG_SDHB: Life Technologies and Expression Analysis (LTEA) Assay for succinate dehydrogenase complex iron sulfur subunit B (SDHB) using HepaRG (AID 2283528). The gist of the method: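 Readout is SDHB transcript level by qRT-PCR, normalised to three housekeeping genes and fitted bidirectionally against 0.5% DMSO vehicle. Human HepaRG cells were treated for 48 h at up to 100 uM.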

Read-out in test [19]: Signal transducer and activator of transcription 3 (Homo sapiens) (UniProt P40763)
Description: LTEA_HepaRG_STAT3: Life Technologies and Expression Analysis (LTEA) Assay for Signal transducer and activator of transcription (STAT3) using HepaRG (AID 2283529). The procedure, abridged:
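Differentiated human HepaRG cells in serum-free induction medium were exposed in duplicate for 48 h to eight half-log concentrations up to 100 uM in 0.5% DMSO. STAT3 mRNA was quantified by TaqMan qRT-PCR, normalized to ACTB, GAPDH and POLR2A, and fitted bidirectionally against DMSO.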

Activity calls are given as the source filed them. How the source made its calls: active means hit-call score of the fitted dose curve at least 0.9, where 1 is the maximum; inactive means score below 0.9.

Signal transducer and activator of transcription 3 (Homo sapiens), sequence (P40763 whole entry, looked up): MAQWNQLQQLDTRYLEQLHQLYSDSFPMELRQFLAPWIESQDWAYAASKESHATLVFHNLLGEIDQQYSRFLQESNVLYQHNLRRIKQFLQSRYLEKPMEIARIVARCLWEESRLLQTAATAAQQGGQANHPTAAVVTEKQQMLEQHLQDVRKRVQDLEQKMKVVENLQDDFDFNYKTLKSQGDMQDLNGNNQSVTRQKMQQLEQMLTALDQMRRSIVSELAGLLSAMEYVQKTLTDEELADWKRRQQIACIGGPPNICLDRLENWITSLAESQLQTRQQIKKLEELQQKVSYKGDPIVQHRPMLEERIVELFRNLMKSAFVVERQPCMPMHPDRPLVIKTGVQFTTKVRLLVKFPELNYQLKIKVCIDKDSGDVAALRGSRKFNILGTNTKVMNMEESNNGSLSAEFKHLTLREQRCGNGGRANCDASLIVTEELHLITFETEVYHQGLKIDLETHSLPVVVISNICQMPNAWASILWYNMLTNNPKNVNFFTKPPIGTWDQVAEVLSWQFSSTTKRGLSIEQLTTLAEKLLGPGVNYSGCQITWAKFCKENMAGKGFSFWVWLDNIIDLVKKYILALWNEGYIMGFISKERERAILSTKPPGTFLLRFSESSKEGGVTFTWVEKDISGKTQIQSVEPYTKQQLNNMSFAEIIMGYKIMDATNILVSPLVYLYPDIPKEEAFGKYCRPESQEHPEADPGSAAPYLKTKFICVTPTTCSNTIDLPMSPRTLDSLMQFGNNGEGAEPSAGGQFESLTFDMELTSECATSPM
Nuclear factor erythroid 2-related factor 2 (Homo sapiens), sequence (Q16236 whole entry, looked up): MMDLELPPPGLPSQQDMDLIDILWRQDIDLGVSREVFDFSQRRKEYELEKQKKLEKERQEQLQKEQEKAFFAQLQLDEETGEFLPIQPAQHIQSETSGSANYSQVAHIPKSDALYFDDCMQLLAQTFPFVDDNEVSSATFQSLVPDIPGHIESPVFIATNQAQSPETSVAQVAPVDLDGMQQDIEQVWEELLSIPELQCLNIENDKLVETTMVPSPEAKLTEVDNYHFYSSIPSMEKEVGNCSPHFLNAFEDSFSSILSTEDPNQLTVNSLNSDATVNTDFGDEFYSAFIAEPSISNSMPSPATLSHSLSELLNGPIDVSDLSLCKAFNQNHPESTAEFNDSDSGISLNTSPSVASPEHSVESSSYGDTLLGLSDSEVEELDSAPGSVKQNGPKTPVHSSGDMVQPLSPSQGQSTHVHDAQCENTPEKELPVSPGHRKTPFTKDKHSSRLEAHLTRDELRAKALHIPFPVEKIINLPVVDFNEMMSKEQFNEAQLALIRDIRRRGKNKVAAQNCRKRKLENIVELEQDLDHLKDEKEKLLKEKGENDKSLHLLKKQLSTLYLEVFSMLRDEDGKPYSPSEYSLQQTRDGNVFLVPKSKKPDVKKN

Consider `CCCN(CC)CC1COC2(CCC(C(C)(C)C)CC2)O1` (stereo unspecified), for which the result in test [1], in test [2], in [3], in test [4], in test [5] and in [6] was inactive. The result in test [7], in test [8], in test [9], in test [10], in test [11] and in test [12] was inactive. For the same compound, the call in test [13], in test [14], in test [15], in [16], in test [17] and in test [18] was inactive. In test [19], the compound was classed as inactive.
Take `Cn1c(-c2ccccc2)cc(-c2ccccc2)[n+]1C`: the result in test [1], in test [2], in test [4], in test [12], in [15] and in [16] was inactive. The outcome in [17] and in test [18] was inactive. The AC50 was 24 µM (active) in test [3]; 28 µM (active) in [5]; 11.4 µM (active) in [6]; 28.7 µM (active) in test [7]; 3.12 µM (active) in test [9]; 88.9 µM (active) in test [10]. Further, the half-maximal activity concentration (AC50) was 10.7 µM (active) in test [11], 88.3 µM (active) in test [13], 34.5 µM (active) in test [14] and 22.5 µM (active) in [19].
As to `CSC(=O)c1c(C(F)F)nc(C(F)(F)F)c(C(=O)SC)c1CC(C)C`, the call in test [1], in test [2], in [3], in test [4], in [6] and in test [8] was inactive. Further, the call in [9], in test [10], in test [11], in test [12], in test [13] and in [16] was inactive. Also, the call in test [17] and in test [18] was inactive. Also, the AC50 in test [5] was 91.9 µM (active); in [7], 49.8 µM (active); in test [14], 90 µM (active); in test [15] it was 33.8 µM (active); in test [19], 49.8 µM (active).

(Values after PubChem BioAssay (EPA / NIEHS).)
